Source: PubChem BioAssay (NCATS)
Records with an inconclusive call do not appear. Entries that show only a call come without a potency. Values without a mark were called inactive. Activity calls are given as the source filed them. Calls come from the whole dose curve; as a rule, active = well fitted curve in the direction sought with a large enough effect; inconclusive = small, poorly fitted or top-dose-only effect, or another doubt; inactive = no such curve, though single readings can be large; an effect the other way counts as inactive or inconclusive.

Tests used:
CRL-7250 = normal cell line; assay: Cytotoxic Profiling of Annotated Libraries Using Quantitative High-Throughput Screening (AID 1296008); conditions: Five cell lines viability, CellTiter-Glo ATP luminescence, 48-72 h; max response: active compounds read low; note: nearly all actives have a fitted effect of over 60% in size; note: potency is the fitted concentration of half-maximal effect
Summary of the method: (§1)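 Compounds were pin-transferred onto cells and incubated 48 or 72 hr at 37 degree Celsius, 95% humidity. CellTiter-Glo was added, plates sat 10 min at room temperature, then ATP-coupled luminescence was imaged as the viability read-out.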

HEK293 = assay: as above; conditions: Five cell lines viability, CellTiter-Glo ATP luminescence, 48-72 h; max response: active compounds read low
Summary of the method: as §1

NIH3T3 [1] = assay: as above; conditions: Five cell lines viability, CellTiter-Glo ATP luminescence, 48-72 h; max response: active compounds read low
Summary of the method: as §1

CASKI = assay: Primary qHTS to identify gynecologic anti-cancer compounds using libraries of approved drugs and bioactive compounds (AID 1345084); conditions: Gynecologic cancer cell panel viability, ATPlite luminescence, 48 h; series mostly up to 57.5 µM; note: nearly all actives have a fitted effect of over 55% in size; note: potency is the fitted concentration of half-maximal effect
Summary of the method: (§2)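 Cell viability after 48 h drug treatment, ATPlite luminescence readout; five doses.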

HeLa = assay: as above; conditions: Gynecologic cancer cell panel viability, ATPlite luminescence, 48 h; series mostly up to 57.5 µM
Summary of the method: as §2

Hek293T = assay: as above; conditions: Gynecologic cancer cell panel viability, ATPlite luminescence, 48 h, control line for the selectivity index; series mostly up to 57.5 µM
Summary of the method: as §2

JEG-3 = assay: as above; conditions: Gynecologic cancer cell panel viability, ATPlite luminescence, 48 h; series mostly up to 57.5 µM
Summary of the method: as §2

OV90 = assay: as above; conditions: Gynecologic cancer cell panel viability, ATPlite luminescence, 48 h; series mostly up to 57.5 µM
Summary of the method: as §2

HaCat [2] = assay: Cytotoxic Profiling of Annotated Libraries Using Quantitative High-Throughput Screening (AID 1296008); conditions: Five cell lines viability, CellTiter-Glo ATP luminescence, 48-72 h; max response: active compounds read low; note: nearly all actives have a fitted effect of over 60% in size; note: potency is the fitted concentration of half-maximal effect
Summary of the method: as §1

KB-3-1 = assay: as above; conditions: Five cell lines viability, CellTiter-Glo ATP luminescence, 48-72 h; max response: active compounds read low
Summary of the method: as §1

HACAT [3] = assay: qHTS assay to identify novel small-molecules to repurpose for Merkel cell carcinoma treatment (AID 1296009); conditions: MCC and control cell lines, CellTiter-Glo viability, 72 h; at 44.8 µM (top of the series) unless noted; note: nearly all actives have a fitted effect of over 60% in size
Summary of the method: (§3)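 Cells exposed to NPC (8-point) and MIPE (11-point) compound dilutions for 72 hr at 37 degree celsius; viability read by CellTiter-Glo luminescence, normalized to no-cell and DMSO in-plate controls.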

NIH3T3 [4] = assay: as above; conditions: MCC and control cell lines, CellTiter-Glo viability, 72 h; series mostly up to 44.8 µM
Summary of the method: as §3

C33A = assay: Primary qHTS to identify gynecologic anti-cancer compounds using libraries of approved drugs and bioactive compounds (AID 1345084); conditions: Gynecologic cancer cell panel viability, ATPlite luminescence, 48 h; series mostly up to 57.5 µM; note: nearly all actives have a fitted effect of over 55% in size; note: potency is the fitted concentration of half-maximal effect
Summary of the method: as §2

CAOV3 = assay: as above; conditions: Gynecologic cancer cell panel viability, ATPlite luminescence, 48 h; series mostly up to 57.5 µM
Summary of the method: as §2

Es-2 = assay: as above; conditions: Gynecologic cancer cell panel viability, ATPlite luminescence, 48 h; series mostly up to 57.5 µM
Summary of the method: as §2

C=C1C(=O)O[C@@H]2[C@H]1CC(=O)[C@H](C)[C@@](O)(C(=O)/C=C/C)[C@H]2OC(=O)C(C)CC (some centres not stated)
Potency (CRL-7250): 7.18 µM (active) | Potency (HEK293): 2.86 µM (active) | Potency (NIH3T3 [1]): 4.04 µM (active) | Potency (CASKI): 10 µM (active) | Potency (HeLa): inactive | Potency (Hek293T): 10 µM (active) | Potency (JEG-3): inactive | Potency (OV90): inactive

CC#CCn1c(N2CCCC(N)C2)nc2c1c(=O)n(Cc1nc(C)c3ccccc3n1)c(=O)n2C (configuration not stated)
max response (CRL-7250): 0.556% | outcome (HaCat [2]): inactive | outcome (KB-3-1): inactive | outcome (NIH3T3 [1]): inactive | outcome (HACAT [3]): inactive | Potency (NIH3T3 [4]): inactive | Potency (C33A): inactive | Potency (CAOV3): inactive | Potency (CASKI): inactive | Potency (Es-2): inactive | Potency (HeLa): inactive | Potency (Hek293T): inactive | Potency (JEG-3): inactive | Potency (OV90): inactive

CCC(C)C1NC(=O)C(Cc2ccccc2)NC(=O)C(CCCCCC(=O)C(O)CO)NC(=O)C2CCCCN2C1=O (configuration not stated)
max response (CRL-7250): -4.29% | outcome (HaCat [2]): inactive | outcome (KB-3-1): inactive | outcome (NIH3T3 [1]): inactive | outcome (HACAT [3]): inactive [at 17.4 µM] | Potency (NIH3T3 [4]): inactive | Potency (C33A): inactive | Potency (CAOV3): inactive | Potency (CASKI): inactive | Potency (Es-2): inactive | Potency (HeLa): inactive | Potency (Hek293T): inactive | Potency (JEG-3): inactive

COC(=O)c1ccc2c(c1)[nH]c1ncnc(NCCCN3CCCCC3)c12
max response (CRL-7250): -8.38% | outcome (HaCat [2]): inactive | max response (KB-3-1): -20.2% | outcome (NIH3T3 [1]): inactive | outcome (HACAT [3]): inactive | Potency (NIH3T3 [4]): inactive | Potency (C33A): inactive | Potency (CAOV3): inactive | Potency (CASKI): inactive | Potency (Es-2): inactive | Potency (HeLa): inactive | Potency (Hek293T): inactive | Potency (JEG-3): inactive | Potency (OV90): inactive

CC(C)(F)CC(NC(c1ccc(-c2ccc(S(C)(=O)=O)cc2)cc1)C(F)(F)F)C(=O)NC1(C#N)CC1 (configuration not stated)
max response (CRL-7250): -1.34% | outcome (HaCat [2]): inactive | outcome (KB-3-1): inactive | outcome (NIH3T3 [1]): inactive | outcome (HACAT [3]): inactive | Potency (NIH3T3 [4]): inactive | Potency (C33A): inactive | Potency (CAOV3): inactive | Potency (CASKI): inactive | Potency (Es-2): inactive | Potency (HeLa): inactive | Potency (Hek293T): inactive | Potency (JEG-3): inactive | Potency (OV90): inactive

Fc1ccc2c(CCNCc3cccc(OCC(F)(F)C(F)F)c3)c[nH]c2c1
max response (CRL-7250): 4.88% | outcome (HaCat [2]): inactive | max response (KB-3-1): 7.73% | outcome (NIH3T3 [1]): inactive | outcome (HACAT [3]): inactive | Potency (NIH3T3 [4]): inactive | Potency (C33A): inactive | Potency (CAOV3): inactive | Potency (CASKI): inactive | Potency (Es-2): inactive | Potency (HeLa): inactive | Potency (Hek293T): inactive | Potency (JEG-3): inactive | Potency (OV90): inactive

C=C(C(=O)OC)[C@@H]1CC=C2C=CC(=O)[C@H](C)[C@@]2(C)C1
max response (CRL-7250): 4.23% | outcome (HaCat [2]): inactive | max response (KB-3-1): -5.91% | outcome (NIH3T3 [1]): inactive | outcome (HACAT [3]): inactive | Potency (NIH3T3 [4]): inactive | Potency (C33A): inactive | Potency (CAOV3): inactive | Potency (CASKI): inactive | Potency (Es-2): inactive | Potency (HeLa): inactive | Potency (Hek293T): inactive | Potency (JEG-3): inactive | Potency (OV90): inactive

CC(C)(O)c1ccc2c(c1)ncn2-c1cccc(-c2ccccc2C#N)c1
outcome (CRL-7250): inactive | outcome (HaCat [2]): inactive | max response (KB-3-1): -0.453% | outcome (NIH3T3 [1]): inactive | outcome (HACAT [3]): inactive | Potency (NIH3T3 [4]): inactive | Potency (C33A): inactive | Potency (CAOV3): inactive | Potency (CASKI): inactive | Potency (Es-2): inactive | Potency (HeLa): inactive | Potency (Hek293T): inactive | Potency (JEG-3): inactive | Potency (OV90): inactive

CC[C@H](C)/C=C(C)/C=C/C1=CC2=C(Cl)C(=O)[C@](C)(O)[C@H](OC(C)=O)[C@H]2CO1
max response (CRL-7250): -9.34% | outcome (HaCat [2]): inactive | max response (KB-3-1): -1.44% | outcome (NIH3T3 [1]): inactive | outcome (HACAT [3]): inactive | Potency (NIH3T3 [4]): inactive | Potency (C33A): inactive | Potency (CAOV3): inactive | Potency (CASKI): inactive | Potency (Es-2): inactive | Potency (HeLa): inactive | Potency (Hek293T): inactive | Potency (JEG-3): inactive | Potency (OV90): inactive

C=C1CCC2C(C)(C(=O)O)CCCC2(C)C1CCC1=CCOC1=O (configuration not stated)
outcome (CRL-7250): inactive | outcome (HaCat [2]): inactive | max response (KB-3-1): -6.84% | outcome (NIH3T3 [1]): inactive | outcome (HACAT [3]): inactive | Potency (NIH3T3 [4]): inactive | Potency (C33A): inactive | Potency (CAOV3): inactive | Potency (CASKI): inactive | Potency (Es-2): inactive | Potency (HeLa): inactive | Potency (Hek293T): inactive | Potency (JEG-3): inactive | Potency (OV90): inactive

O=S(=O)(N[C@H]1CCCC[C@@H]1N1CCOCC1)c1ccc(Cl)cc1
max response (CRL-7250): -16% | outcome (HaCat [2]): inactive | max response (KB-3-1): 1.51% | outcome (NIH3T3 [1]): inactive | outcome (HACAT [3]): inactive | Potency (NIH3T3 [4]): inactive | Potency (C33A): inactive | Potency (CAOV3): inactive | Potency (CASKI): inactive | Potency (Es-2): inactive | Potency (HeLa): inactive | Potency (Hek293T): inactive | Potency (JEG-3): inactive

N[C@@H]1c2cccnc2[C@H](OC(=O)N2CCC(n3c(=O)[nH]c4ncccc43)CC2)CC[C@H]1c1cccc(F)c1F
max response (CRL-7250): -0.901% | outcome (HaCat [2]): inactive | max response (KB-3-1): 4.19% | outcome (NIH3T3 [1]): inactive | outcome (HACAT [3]): inactive | Potency (NIH3T3 [4]): inactive | Potency (C33A): inactive | Potency (CAOV3): inactive | Potency (CASKI): inactive | Potency (Es-2): inactive | Potency (HeLa): inactive | Potency (Hek293T): inactive | Potency (JEG-3): inactive | Potency (OV90): inactive

CC1=CC2/C=C(\C)CCC(O)C/C=C/C(=O)OC23C(=O)NC(CC(C)C)C3C1C (configuration not stated)
max response (CRL-7250): -1.17% | outcome (HaCat [2]): inactive | outcome (KB-3-1): inactive | outcome (NIH3T3 [1]): inactive | outcome (HACAT [3]): inactive [at 17.4 µM] | Potency (NIH3T3 [4]): inactive | Potency (C33A): inactive | Potency (CAOV3): inactive | Potency (CASKI): inactive | Potency (Es-2): inactive | Potency (HeLa): inactive | Potency (Hek293T): inactive | Potency (JEG-3): inactive | Potency (OV90): inactive

CC(=O)NC[C@H]1CN(c2ccc(N3CCSCC3)c(F)c2)C(=O)O1
max response (CRL-7250): 3.86% | outcome (HaCat [2]): inactive | max response (KB-3-1): -11.9% | outcome (NIH3T3 [1]): inactive | outcome (HACAT [3]): inactive | Potency (NIH3T3 [4]): inactive | Potency (C33A): inactive | Potency (CAOV3): inactive | Potency (CASKI): inactive | Potency (Es-2): inactive | Potency (HeLa): inactive | Potency (Hek293T): inactive | Potency (JEG-3): inactive | Potency (OV90): inactive

CCOC(=O)CCNc1cc(N2CCc3ccccc3CC2)nc(-c2cccnc2)n1
outcome (CRL-7250): inactive | outcome (HaCat [2]): inactive | outcome (KB-3-1): inactive | outcome (NIH3T3 [1]): inactive | outcome (HACAT [3]): inactive | Potency (NIH3T3 [4]): inactive | Potency (C33A): inactive | Potency (CAOV3): inactive | Potency (CASKI): inactive | Potency (Es-2): inactive | Potency (HeLa): inactive | Potency (Hek293T): inactive | Potency (JEG-3): inactive | Potency (OV90): inactive
